RMI FANCM FP: inhibitors of human RMI core complex binding to FANCM MM2. Fluorescence polarization, RMI core complex with F-MM2 peptide; active compounds read low. FP signal (polarization) at 33 µM. 0.58% of 70,000 active; in the data active means FP signal below about 40
* marks the source's active call; other numbers are inactive results. The sample as a whole holds a higher share of hits than the screen did.

SMILES	RMI FANCM FP
COc1ccc(C)cc1S(=O)(=O)N1CCN(c2ccc(-c3ccncc3)nn2)CC1	67
CC(=O)NCc1c(Cl)cccc1Sc1ccc(Cl)cc1	57
COc1ccc(OC)c2sc(N(Cc3ccccn3)C(=O)c3ccnn3C)nc12	59
N/C(=N/OC(=O)c1ccc(Cl)cc1)c1ccc([N+](=O)[O-])cc1	54
CCOC(=O)c1c(C)[nH]c(C(=O)CSc2ccc(Cl)cc2)c1C	71
Cc1ccc(-c2csc(NC(=O)c3nc4ccccc4s3)n2)o1	111
COc1ccc(-c2cc(-c3ccc(Cl)cc3)nc3sc(C(=O)NCCc4ccccc4)c(N)c23)cc1	-12*
CCc1nn(C)c2c(=O)c(=O)c2n(C)[nH]1	32*
Cc1cc(C)c(S(=O)(=O)Nc2cc(Cl)c(O)c3ccccc23)cc1C	25*
Cc1ccc(C(C)C)cc2c(C)ccc1-2	52
CCN1C(=O)C2CC(C)=C(C)CC2C1=O (stereo not drawn)	29*
COc1cc(CSc2nc(CC(=O)Nc3nccs3)cs2)cc(OC)c1	58
COc1cccc2c1C(=O)c1c(O)c3c(c(O)c1C2=O)C[C@@](O)(C(C)=O)C[C@@H]3O[C@H]1C[C@H](N)[C@H](O)[C@H](C)O1	65
O=C(/C=C/c1ccco1)c1c(-c2ccccc2)c2cc(Br)ccc2[nH]c1=O	54
CC1(C)COc2ccc(NC(=O)c3ccc(C(F)(F)F)cc3)cc2NC1=O	66
Cc1ccccc1N1C(=O)c2cccc3c(C(=O)O)ccc(c23)C1=O	60
O=c1c2scc(-c3ccccc3)c2ncn1Cc1cc(=O)n2ccccc2n1	-6*
Cc1cccc(N2C(=O)/C(=C/C=C/c3ccco3)SC2=S)c1C	9*
COc1ccc(S(=O)(=O)Nc2cc(-c3c(O)ccc4ccccc34)c(O)c3ccccc23)cc1	58
CCOC(=O)Cn1c(=NC(=O)c2ccccc2Br)sc2cccc(F)c21	63
COc1ccc(S(=O)(=O)NCC(c2ccc(N(C)C)cc2)N2CCc3ccccc3C2)cc1OC (stereo not drawn)	55
CCOc1ccccc1C(=O)NCCn1ncc2c(=O)n(Cc3ccc(F)cc3)cnc21	70
N#Cc1c(-c2ccco2)cc(-c2ccco2)[nH]c1=O	-9
N#C/C(=C/C1=Cc2ccccc2OC1)c1nc2ccccc2s1	-59
CN1C(=O)C(C)(C)COc2ccc(NS(=O)(=O)c3ccc(Br)cc3)cc21	66
SMILES	RMI FANCM FP
COCCN1CCCc2ccc(NS(=O)(=O)c3ccc(OC)cc3)cc21	58
Cc1cc(=S)nc(-c2ccccn2)[nH]1	55
O=C(Nc1cccc(F)c1C(=O)Nc1ccc(F)c(Cl)c1)c1cccs1	62
O=C(Nc1nnc(C2CCCO2)o1)C1COc2ccccc2O1 (stereo not drawn)	55
CC(=O)NC(=O)/C(C#N)=C/N1CCN(c2ccccc2)CC1	53
Fc1ccc(N=Cc2ccc3c(c2)OCO3)cc1	54
CCOC(=O)c1c(NC(=O)c2ccc(Br)s2)sc(C)c1C	79
COc1ccc(-c2c3c(nc4sc(C(=O)c5ccc(Cl)c(Cl)c5)c(N)c24)CC(C)(C)CC3=O)cc1	99
Cc1cc(NC(=O)c2cc3ccccc3o2)n(-c2nc3ccccc3s2)n1	67
O=S(=O)(NCCCN1CCOCC1)c1ccc(Cl)c(Cl)c1	61
Cc1ccc(N2CCN(S(=O)(=O)c3cc(Cl)ccc3Cl)CC2)c(C)c1	64
CCCC(=O)NCCc1ccc2c(c1)CCCN2CCC	62
Cc1ccc(S(=O)(=O)N2CCCC(c3nnc(Cc4ccc(F)cc4)o3)C2)c(C)c1 (stereo not drawn)	63
Oc1c(Cl)cc(Cl)cc1C=Nc1ccc2nc[nH]c2c1	12*
COc1ccccc1Oc1cn[nH]c1-c1ccc(O)cc1O	57
Cc1ccc2oc(C(=O)NCCn3c(C)cc4ccccc43)cc2n1	26*
Cn1nc2c(c1NC(=O)COc1ccccc1)CCC2	63
O=C(Nc1ccc(F)cc1F)C(=O)NC1CCCC1	55
O=C1c2c(O)ccc([N+](=O)[O-])c2C(=O)c2c(O)ccc([N+](=O)[O-])c21	-25*
Cc1cc2cc(CNC(=O)c3ccccc3Cl)ccc2n1C	30*
CCOc1ccccc1N=c1oc2c3c4c(cc2cc1C(=O)Nc1ccccc1OC)CCCN4CCC3	33*
CCOCCn1c(=NC(=O)c2ccnn2C)sc2cc(C)ccc21	70
O=C(NCC1CCN(Cc2ccco2)CC1)C(=O)Nc1ccc(C(F)(F)F)cc1	103
S=c1[nH]cc2ccccn12	18*
COC(=O)Nc1ccc2c(c1)NC(=O)C(C)(C)CO2	66
SMILES	RMI FANCM FP
N[C@H](CO)C(=O)O	49
CCOC(=O)c1[nH]c2ccccc2c1NC(=S)Nc1cccc(Cl)c1C	65
CC1CN(C(=O)c2cccc3c2-c2ccccc2C3=O)CC(C)O1 (stereo not drawn)	62
O=C(CCN1C(=O)/C(=C\c2ccco2)SC1=S)Nc1cccc(Br)c1	9*
COc1ccc(CCNC(=O)Cn2cnc3c(cnn3C3CCS(=O)(=O)C3)c2=O)cc1OC (stereo not drawn)	64
Cc1ccc(N=C2C=C(Cl)C(=O)C(Cl)=C2)cc1	54
Cc1ccc2sc(C3=NN(C)C(O)(C(F)(F)F)C3)c(C)c2c1 (stereo not drawn)	52
CC(=O)N1CCc2c(sc(NC(=O)c3ccccc3S(C)(=O)=O)c2C#N)C1	53
COc1ccccc1CNC(=O)C(=O)Nc1ccon1	52
COc1c(Br)cc(/C(N)=N\OC(=O)c2cccnc2SC)cc1Br	69
CCOC(=O)N1CCc2c(sc(NC(=O)CCSc3ccc(Cl)cc3)c2C(N)=O)C1	58
COc1ccccc1C(=O)NCCn1ncc2c(=O)n(Cc3cccc(F)c3)cnc21	66
CC(=O)N1CCc2ccc(NS(=O)(=O)c3ccc(C)s3)cc2C1	72
O=C(NNc1nc2c(Cl)cccc2s1)c1coc2ccccc2c1=O	59
COCCN1CCCc2ccc(NS(=O)(=O)c3cc(Cl)ccc3C)cc21	64
CCOC(=O)C(C)Sc1nnc(NC(=O)Nc2ccccc2)s1 (stereo not drawn)	56

Screening data (PubChem BioAssay)
